Screening data: PubChem BioAssay, several laboratories
SENP8 block-1: SENP8 protease inhibition; Q96LD8; purified SENP8, Z-RLRGG-aminoluciferin cleavage, luminescence; inhibition, % at 10 µM; actives 1.2% (n = 330,000); in the data active means inhibition above about 50%
Target sequence (Q96LD8 whole entry, looked up): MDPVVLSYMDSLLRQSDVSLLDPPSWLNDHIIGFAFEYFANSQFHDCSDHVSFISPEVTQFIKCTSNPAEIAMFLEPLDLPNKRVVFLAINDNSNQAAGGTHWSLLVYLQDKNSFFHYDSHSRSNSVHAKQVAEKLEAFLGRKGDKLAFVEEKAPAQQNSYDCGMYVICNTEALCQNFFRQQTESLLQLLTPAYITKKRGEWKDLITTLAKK
HSP90 refold inh: blocks HSP90-mediated luciferase refolding in reticulocyte lysate; Rabbit reticulocyte lysate, luciferase refolding luminescence, 3 h; inhibition, % at 5.6 µM; actives 0.91% (n = 290,000); AID 1789;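 active means inhibition above the screen-wide mean plus 3 SD, computed separately per campaign, cut at about 16% in these data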;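 further: 0% = DMSO wells and 100% = 60 µM geldanamycin wells; inhibitors lower the luminescence because luciferase stays unfolded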
SENP7 inh: SENP7 protease inhibition; inhibition, % at 5 µM; actives 1.5% (n = 330,000); recombinant SENP7, Z-RLRGG-aminoluciferin luminescence, 40 min; Q9BQF6;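 active means inhibition above about 50% at the single test dose, limit read from the data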;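 further: plate controls were DMSO with enzyme for no effect and no enzyme buffer wells for full effect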
SENP8 block-2: inhibitors of human SENP8 protease | Q96LD8 | recombinant SENP8, Nedd8 substrate fluorescence | inhibition, % at 20 µM | actives 0.64% (n = 360,000) | AID 602440; in the data active means inhibition mostly above about 40%, no sharp cut-off; inactive means mostly below about 27%
SENP6 block: blocks the human protease SENP6; AID 2599; actives 1.8% (n = 330,000); Recombinant SENP6 catalytic domain, aminoluciferin luminescence; inhibition, % at 10 µM; Q9GZR1;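 active means inhibition above about 50% at the single tested dose, limit read from the data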;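 further: plate controls were DMSO wells with enzyme for no effect and DMSO wells lacking enzyme for full effect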
Target sequence (Q9GZR1 628-1112 limits assumed): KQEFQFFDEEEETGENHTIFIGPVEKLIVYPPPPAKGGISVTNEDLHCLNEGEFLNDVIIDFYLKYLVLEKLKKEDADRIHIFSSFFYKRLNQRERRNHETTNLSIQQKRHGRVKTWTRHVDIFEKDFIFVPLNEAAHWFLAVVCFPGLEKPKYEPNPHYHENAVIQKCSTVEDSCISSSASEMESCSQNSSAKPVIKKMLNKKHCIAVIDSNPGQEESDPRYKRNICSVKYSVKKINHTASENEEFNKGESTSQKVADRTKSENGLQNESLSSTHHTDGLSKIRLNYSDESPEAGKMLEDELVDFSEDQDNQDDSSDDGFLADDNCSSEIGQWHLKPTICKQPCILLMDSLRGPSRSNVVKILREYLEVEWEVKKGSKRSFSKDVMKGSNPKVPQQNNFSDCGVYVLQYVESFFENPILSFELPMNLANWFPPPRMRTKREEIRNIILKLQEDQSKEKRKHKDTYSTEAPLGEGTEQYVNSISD
The depositor's hits bear a star; i = inactive; x = not tested or not shown. This is a sample that favours compounds with a hit; in the whole collection about 2.8% have one here.

SMILES | SENP8 block-1 | HSP90 refold inh | SENP7 inh | SENP8 block-2 | SENP6 block
O=C(NCCc1ccc(Cl)cc1)C1CCCN1C(=O)Nc1ccccc1 (stereo unspecified) | -7.1 | 4.6 | -2.8 | -3.8 | -10.5
CCN(CC)c1ccc(/C=C/c2nc3ccccc3s2)cc1 | 94.1* | 66.9* | 94.6* | x | 86.2*
COc1cccc(C(=O)N2N=C(c3ccccc3)CC2(O)C(F)(F)F)c1 (stereo unspecified) | -9.8 | -1.8 | -5.9 | 5.6 | -7.3
Nc1nc(-c2ccccc2)c(N=Nc2cccnc2)s1 | -9.2 | -2.0 | -7.1 | 48.4* | -28.3
COc1ccc(-[n+]2c(C)cc(/C=C3\Sc4ccccc4N3C)cc2C)cc1 | 4.0 | 2.3 | 8.1 | 43.4* | 0.0
Cc1[nH]c2ccccc2c1CCNC(=O)c1ccc2c(c1[N+](=O)[O-])C(=O)c1ccccc1C2=O | 6.4 | 6.9 | 6.6 | 33.5 | 18.2
Cc1ccc(S(=O)(=O)N(CC(=O)NN=C2CCN(C)CC2)c2ccc(C(C)C)cc2)cc1 | -1.1 | 0.9 | -4.2 | 8.6 | -13.9
NC(Cc1ccccc1)c1csc(Nc2ccc(C(=O)NCCCO)cn2)n1 (stereo unspecified) | x | x | x | -297.7 | x
COC(=O)C(C(C)=O)C1=C/C(=N\S(=O)(=O)c2ccc(C)cc2)c2ccccc2C1=O (stereo unspecified) | -3.0 | 4.8 | -3.4 | 9.4 | 2.7
O=C(/C=C/c1ccccc1O)c1ccco1 | -9.5 | 1.9 | -1.9 | 9.4 | 6.9
O=C(NCc1cc(C(F)(F)F)ccc1Cl)c1cccc2c1C(=O)c1ccc(N3CCC(Cc4ccccc4)CC3)cc1S2(=O)=O | 5.3 | x | 6.4 | -29.5 | -7.1
C=C(C)C1CC=C(C)/C(=N\NC(=O)CNc2cccc3ccccc23)C1 (stereo unspecified) | 42.5 | 2.9 | 12.2 | -369.1 | 59.7*
CN(C)CCNc1ccc(CO)c2sc3ccc(O)cc3c(=O)c12 | x | x | x | 45.1* | x
O=C(Nc1nc2ccc([N+](=O)[O-])cc2s1)c1ccco1 | 74.7* | -3.7 | 40.3 | x | 82.6*
COc1cc(NS(=O)(=O)c2ccc(C)cc2)c2ncccc2c1 | -5.9 | 5.7 | 6.6 | 13.6 | 13.0
O=C(COC(=O)c1ccc2c(c1[N+](=O)[O-])C(=O)c1ccccc1C2=O)NC1CC1 | 16.6 | 2.1 | 1.4 | 34.2* | 37.9
O=C(Oc1ccc2ccc(O)cc2c1)C1CCCCC1 | 6.6 | -1.5 | 3.2 | -16.9 | 25.7
COC(=O)CNC(=O)c1ccc(F)cc1 | 1.0 | 3.4 | 11.7 | -3.1 | -7.1
Cc1cc(C)c(C#N)c(N2CCN(Cc3ccccc3)CC2)n1 | -3.7 | 2.0 | -5.0 | -4.3 | -6.5
CN1C=CC(=C2C(=O)c3ccccc3C2=O)C=C1 | 1.0 | 11.8 | 15.2 | x | 45.3
CCC1([N+](=O)[O-])COC(C=Cc2ccccc2)OC1 (stereo unspecified) | x | x | x | 14.8 | x
CCN1CCN(CC(=O)Nc2c(C(=O)OC)[nH]c3cccc(Cl)c23)CC1 | x | 5.6 | x | x | x
CC(C)(C)C(=O)N1CCC(O)(CS(=O)(=O)Cc2ccccc2Cl)CC1 | 6.6 | -0.8 | -4.1 | 26.7 | 11.1
CCSc1nnc(NC(=O)c2ccccc2C)s1 | 36.0 | -0.6 | 44.5 | 1.7 | 55.4*
COC(=O)C1=C(C(=O)OC)SC(=C2C(=S)C(C)(C)N(C(=O)CC(C)C)c3ccccc32)S1 | 4.5 | 4.5 | 17.4 | 59.1* | -7.7
SMILES | SENP8 block-1 | HSP90 refold inh | SENP7 inh | SENP8 block-2 | SENP6 block
CC(C)NC(=O)/C(C#N)=C/c1ccc(N(C)C)o1 | 0.1 | 1.0 | -8.4 | 40.5* | -7.2
CCc1c(C)nc2ncnn2c1Nc1ccc(C(C)=O)cc1 | 3.3 | 1.6 | 4.3 | 2.7 | 7.6
CCn1c(SCC(=O)O)nnc1-c1ccccc1 | -1.9 | -0.9 | -9.8 | 24.1 | 2.5
O=C(O)CSc1cn(Cc2ccccc2)c2ccccc12 | -13.7 | -5.1 | -4.5 | 1.5 | -10.5
COCCNc1cc(C)nc2c3c(C)cc(C)nc3nn12 | 0.3 | -3.9 | 1.6 | -269.8 | 5.7
Cc1ccc(N2C(=O)/C(=C\c3ccco3)SC2=S)cc1 | 1.4 | 0.7 | 13.2 | 48.2* | -3.6
O=C(Cn1nnc(-c2ccccc2)n1)N/N=C/c1cccc([N+](=O)[O-])c1O | 6.1 | -0.6 | 4.8 | 27.2* | -7.3
Cn1c(-c2ccccc2)c(CCO)c2ccccc21 | -6.2 | -1.5 | -3.1 | -36.9 | -1.7
O=C(Nc1ccc(-c2cn3ccccc3n2)cc1)c1cccs1 | 39.4 | -1.2 | 52.2* | -29.9 | 48.6
C[C@]12CC[C@@H]3c4cc(O)c(O)cc4CC[C@H]3[C@@H]1CC[C@@H]2O | -4.4 | -2.6 | 11.3 | 40.8* | 1.2
Cc1cnc(C(=O)NNC(=O)c2ccc(Br)cc2)cn1 | 3.4 | x | 1.8 | 11.7 | -6.4
O=c1c(=NNc2ccccc2Cl)c(=O)c2ccccc12 | x | 25.8* | x | 40.5* | x
ClN=C1C=CC=CC1=NCl | x | x | x | 37.9* | x
O=C(O)C1Nc2c(O)cc(Cl)c([N+](=O)[O-])c2C2C=CCC12 (stereo unspecified) | 7.6 | -1.2 | 8.7 | 45.9* | -33.5
N#Cc1nc2ccccc2n1OCc1ccccc1 | x | x | x | 24.2 | x
O=c1nc2n(c3ncccc13)CCC2 | -1.6 | 16.5* | 5.7 | 8.1 | -3.7
O=C(/C=C/c1ccccc1)c1c[nH]c2ccccc12 | 38.3 | 0.2 | 84.0* | 9.1 | 57.9*
O=C1C(NS(=O)(=O)c2cccs2)=C(N2CCOCC2)C(=O)c2ccccc21 | 0.7 | 1.2 | 6.4 | 41.5* | -12.8
CC(=O)Nc1ccc(S(=O)(=O)N(C)c2ccc(O)cc2)cc1 | 7.1 | 0.1 | 5.1 | 6.8 | -13.9
COc1cccc(N(CC(=O)NCc2cccnc2)S(C)(=O)=O)c1 | -3.8 | -3.6 | -4.1 | 13.9 | -1.8
NNc1ncnc2c1cnn2-c1ccccc1 | 1.6 | -2.3 | 3.5 | -7.3 | -6.5
CCOC(=O)N1CCN(c2c(-c3ccccc3)c3cc(Cl)ccc3[nH]c2=O)CC1 | 2.6 | 0.2 | -0.6 | -158.8 | -3.0
CCc1ccc(S(=O)(=O)/N=C2\C=C(NS(=O)(=O)c3ccccc3)C(=O)c3ccccc32)cc1 | 2.5 | 2.0 | 15.9 | 69.9* | 5.1
COc1cccc(NC(=O)c2cc3cccc(OC)c3o/c2=N\O)c1 | 8.3 | 10.7 | 82.3* | x | -20.5
C/C(=N\OC(=O)c1ccc(F)cc1)c1ccc(F)c(F)c1 | 72.8* | 4.5 | 92.0* | 22.6 | 80.5*
SMILES | SENP8 block-1 | HSP90 refold inh | SENP7 inh | SENP8 block-2 | SENP6 block
Cc1ccc(C(=O)NN2C(=O)/C(=C/c3cn(C)c4ccccc34)SC2=S)cc1 | x | 4.7 | x | 42.1* | x
Nc1ccc(Cl)c(S(=O)(=O)Nc2cccc(Cl)c2)c1 | -15.7 | -2.9 | -9.2 | 5.8 | -10.9
O=[N+]([O-])c1cnc2nc(-c3ccncc3)nn2c1O | 92.8* | 1.3 | 96.5* | 10.2 | 98.9*
O=C(CSCSCC(=O)Nc1ccc2c(c1)OCO2)Nc1ccc2c(c1)OCO2 | -1.4 | -3.6 | 2.6 | 6.5 | 3.5
CC1CC(C)(C)Nc2ccc(N=O)cc21 (stereo unspecified) | x | -0.8 | x | 45.0* | x
COc1ccc(C(=O)c2coc3c2C(=O)C(=O)c2ccccc2-3)cc1 | 3.7 | 7.4 | 5.8 | 82.9* | 30.5
COc1ccc(Cc2c(O)nc(SCC(=O)c3ccc(OC)cc3)[nH]c2=O)cc1 | -4.3 | -2.9 | 1.4 | 3.8 | 5.8
Cc1cccc(C(=O)c2cnc3ccccc3c2-c2ccccc2)c1 | 3.4 | 1.0 | 3.2 | 19.3 | -8.3
